Inconclusive results are not listed. Where a call stands in place of a potency, no number is given. Active and inactive are the calls of the source. Calls follow the shape of the dose curve; as a rule, active = well fitted inhibition curve with a large enough effect; inconclusive = small, poorly fitted or top-dose-only effect; inactive = no such curve, though single readings can be large or run the other way.
Molecular target: Cytochrome P450 2D6 (Homo sapiens) (UniProt P10635)
Assay: qHTS Assay for Inhibitors and Substrates of Cytochrome P450 2D6 (AID 891);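 also: luciferin methyl ether substrate demethylated by CYP2D6 with NADPH regeneration; nearly all actives have a fitted effect of over 60% in size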
Method in brief: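 Human CYP2D6 (5 nM) with 30 uM Luciferin-ME EGE (at Km) in 100 mM KPO4, compound preincubated 10 min, then NADPH regeneration system for 60 min at room temperature. Luciferin read by luminescence; normalized to 1.43 uM quinidine.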

Chain of Cytochrome P450 2D6 (Homo sapiens) (P10635 whole entry, looked up): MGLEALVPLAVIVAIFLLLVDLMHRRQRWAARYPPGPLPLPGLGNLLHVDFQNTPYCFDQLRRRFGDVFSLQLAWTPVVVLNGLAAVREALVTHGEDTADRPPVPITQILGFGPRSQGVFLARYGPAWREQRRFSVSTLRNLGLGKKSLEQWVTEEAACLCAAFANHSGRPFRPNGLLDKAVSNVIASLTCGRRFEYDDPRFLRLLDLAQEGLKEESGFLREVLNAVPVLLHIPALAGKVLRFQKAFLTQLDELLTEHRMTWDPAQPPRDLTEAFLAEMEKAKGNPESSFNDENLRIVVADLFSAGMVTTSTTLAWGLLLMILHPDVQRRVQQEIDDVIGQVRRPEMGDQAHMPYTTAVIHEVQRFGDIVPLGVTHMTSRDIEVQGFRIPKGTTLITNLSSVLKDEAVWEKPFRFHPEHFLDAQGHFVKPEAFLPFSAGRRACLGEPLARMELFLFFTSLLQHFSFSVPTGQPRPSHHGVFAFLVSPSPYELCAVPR

## NCC1(CC(=O)O)CCCCC1
  Potency: inactive

## N#CC(C#N)=Cc1ccc(O)c(O)c1
  Potency: inactive

Reference: PubChem BioAssay (NCATS)
